In PubChem BioAssay (NCI):
“And” between values parts separate entries of the source, which are not always exact repeats. Equal entries are not always repeated. The panel holds about 83,000 compounds, 20% with a hit somewhere; the sample as a whole holds those more often.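 Results are percent growth after 48 hours of single-concentration exposure. 100 means growth as in untreated cells, lower positive values show inhibition; negative values down to -100 show cell death.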

How the values were obtained:
Assay in all cases: NCI-60 one-dose screen, 48 h (100 = growth as untreated, 0 = no growth, -100 = all killed); active = growth percent below 10; inactive = the rest
SR leukemia = details: 10 µM unless noted
RPMI-8226 leukemia = system: RPMI-8226 leukemia
OVCAR-8 ovarian = system: OVCAR-8 ovarian
OVCAR-5 ovarian = system: OVCAR-5 ovarian
OVCAR-4 ovarian = system: OVCAR-4 ovarian
SK-OV-3 ovarian = system: SK-OV-3 ovarian
IGROV1 ovarian = system: IGROV1 ovarian
OVCAR-3 ovarian = system: OVCAR-3 ovarian
HS 578T breast = system: HS 578T breast
NCI/ADR-RES ovarian = system: NCI/ADR-RES ovarian

Measured: growth

O=c1ccn2c(n1)OC1CC2OC1COC(c1ccccc1)(c1ccccc1)c1ccccc1 (stereo unspecified)
inactive: SR leukemia 46.1% [100 µM] | RPMI-8226 leukemia; 10 µM 106% | RPMI-8226 leukemia; 100 µM 58.2% | OVCAR-8 ovarian; 10 µM 98.7% | OVCAR-8 ovarian; 100 µM 84.6% | OVCAR-5 ovarian; 10 µM 102% | OVCAR-5 ovarian; 100 µM 101% | OVCAR-4 ovarian; 10 µM 110% | OVCAR-4 ovarian; 100 µM 84.7% | SK-OV-3 ovarian; 10 µM 101% | SK-OV-3 ovarian; 100 µM 70.9% | IGROV1 ovarian; 10 µM 115% | IGROV1 ovarian; 100 µM 85.4% | OVCAR-3 ovarian; 10 µM 126% | OVCAR-3 ovarian; 100 µM 102% | HS 578T breast; 10 µM 121% | HS 578T breast; 100 µM 95.1% | NCI/ADR-RES ovarian; 10 µM 112% | NCI/ADR-RES ovarian; 100 µM 103%

c1ccc2c[n+](Cc3ccc4ccccc4n3)ccc2c1
inactive: SR leukemia 98.1% | RPMI-8226 leukemia; 10 µM unless noted 57.2% | OVCAR-8 ovarian; 10 µM unless noted 69% | OVCAR-5 ovarian; 10 µM unless noted 105% | OVCAR-4 ovarian; 10 µM unless noted 67.1% | SK-OV-3 ovarian; 10 µM unless noted 88.5% | IGROV1 ovarian; 10 µM unless noted 80.5% | OVCAR-3 ovarian; 10 µM unless noted 62.1% | HS 578T breast; 10 µM unless noted 86.2%

O=[N+]([O-])c1cccc(N=Cc2ccccc2)c1
inactive: SR leukemia 88.4% | RPMI-8226 leukemia; 10 µM unless noted 101% | OVCAR-8 ovarian; 10 µM unless noted 93.1% | OVCAR-5 ovarian; 10 µM unless noted 107% | OVCAR-4 ovarian; 10 µM unless noted 111% | SK-OV-3 ovarian; 10 µM unless noted 106% | IGROV1 ovarian; 10 µM unless noted 114% | OVCAR-3 ovarian; 10 µM unless noted 122% | HS 578T breast; 10 µM unless noted 110%

COC(=O)c1ccccc1Cl
inactive: SR leukemia 96.4% | RPMI-8226 leukemia; 10 µM unless noted 113% | OVCAR-8 ovarian; 10 µM unless noted 102% | OVCAR-5 ovarian; 10 µM unless noted 106% | OVCAR-4 ovarian; 10 µM unless noted 103% | SK-OV-3 ovarian; 10 µM unless noted 105% | IGROV1 ovarian; 10 µM unless noted 105% | OVCAR-3 ovarian; 10 µM unless noted 105% | HS 578T breast; 10 µM unless noted 108%

CC(CN(C)C)CN1c2ccccc2Sc2ccccc21 (stereo unspecified)
inactive: SR leukemia 79.1% and 96.2% and 45.7% | RPMI-8226 leukemia; 10 µM unless noted 74.9% | OVCAR-8 ovarian; 10 µM unless noted 95.7% and 109% and 101% | OVCAR-5 ovarian; 10 µM unless noted 88.9% and 79.7% | OVCAR-4 ovarian; 10 µM unless noted 88.1% and 102% and 84% | SK-OV-3 ovarian; 10 µM unless noted 97.2% and 95.8% and 101% | IGROV1 ovarian; 10 µM unless noted 73.5% and 92% | OVCAR-3 ovarian; 10 µM unless noted 114% and 98.6% and 90.7% | HS 578T breast; 10 µM unless noted 77.5% and 91.1% and 67.1%

CCCCNC(=O)c1ccccc1C
inactive: SR leukemia 85.3% | RPMI-8226 leukemia; 10 µM unless noted 99.7% | OVCAR-8 ovarian; 10 µM unless noted 107% | OVCAR-5 ovarian; 10 µM unless noted 94.4% | OVCAR-4 ovarian; 10 µM unless noted 104% | SK-OV-3 ovarian; 10 µM unless noted 97.3% | IGROV1 ovarian; 10 µM unless noted 96.2% | OVCAR-3 ovarian; 10 µM unless noted 105% | HS 578T breast; 10 µM unless noted 104%

Cc1c(Cl)cc(Cl)c(N)c1Cl
inactive: SR leukemia 117% | RPMI-8226 leukemia; 10 µM unless noted 98.1% | OVCAR-8 ovarian; 10 µM unless noted 104% | OVCAR-5 ovarian; 10 µM unless noted 107% | OVCAR-4 ovarian; 10 µM unless noted 108% | SK-OV-3 ovarian; 10 µM unless noted 101% | IGROV1 ovarian; 10 µM unless noted 114% | OVCAR-3 ovarian; 10 µM unless noted 112% | HS 578T breast; 10 µM unless noted 95.3%

CS/C(=C\c1ccc(C(=O)c2ccc(C)cc2)n1C)S(C)=O (stereo unspecified)
inactive: SR leukemia 30.9% [100 µM] | RPMI-8226 leukemia; 10 µM 70.2% | RPMI-8226 leukemia; 100 µM 56.9% | OVCAR-8 ovarian; 10 µM 91% | OVCAR-8 ovarian; 100 µM 82.3% | OVCAR-5 ovarian; 10 µM 105% | OVCAR-5 ovarian; 100 µM 102% | OVCAR-4 ovarian; 10 µM 89% | OVCAR-4 ovarian; 100 µM 69.2% | SK-OV-3 ovarian; 10 µM 103% | SK-OV-3 ovarian; 100 µM 87.6% | IGROV1 ovarian; 10 µM 93.2% | IGROV1 ovarian; 100 µM 82.9% | OVCAR-3 ovarian; 10 µM 114% | OVCAR-3 ovarian; 100 µM 69% | HS 578T breast; 10 µM 91.2% | HS 578T breast; 100 µM 90.6% | NCI/ADR-RES ovarian; 10 µM 76.8% | NCI/ADR-RES ovarian; 100 µM 52.7%

Cc1nc(Nc2ccc(Cl)cc2)c2cnn(-c3ccccc3)c2n1
inactive: SR leukemia 101% | RPMI-8226 leukemia; 10 µM unless noted 108% | OVCAR-8 ovarian; 10 µM unless noted 104% | OVCAR-5 ovarian; 10 µM unless noted 108% | OVCAR-4 ovarian; 10 µM unless noted 103% | SK-OV-3 ovarian; 10 µM unless noted 116% | IGROV1 ovarian; 10 µM unless noted 112% | OVCAR-3 ovarian; 10 µM unless noted 106% | HS 578T breast; 10 µM unless noted 97.9% | NCI/ADR-RES ovarian; 10 µM unless noted 98.2%

O=C(O)C1CSCN1 (stereo unspecified)
inactive: SR leukemia 97.4% | RPMI-8226 leukemia; 10 µM unless noted 106% and 105% | OVCAR-8 ovarian; 10 µM unless noted 113% and 98.8% | OVCAR-5 ovarian; 10 µM unless noted 118% and 88.8% | OVCAR-4 ovarian; 10 µM unless noted 112% and 102% | SK-OV-3 ovarian; 10 µM unless noted 105% and 94.9% | IGROV1 ovarian; 10 µM unless noted 106% | OVCAR-3 ovarian; 10 µM unless noted 120% and 107% | HS 578T breast; 10 µM unless noted 136% and 112%
